# Laboratory results published in PubChem BioAssay AID1159506 (National Center for Advancing Translational Sciences (NCATS), 2015).
# In all, about 59,000 sequences were measured (the read-out: median about -0.00055, lowest 2% from about -2 on). The sample as a whole holds a higher share of the lowest values than the screen did.
# Assay: Identification of proteins required for the processing of the EWS-FLI1 nascent transcript;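 note: robust z of luciferase light less the median z of siRNAs with the same seed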
# Settings: TC32 Ewing sarcoma NR0B1-luc vs CMV-luc (EWS-FLI1 target promoter against control promoter), 48 h; screened at 20 nM (by protocol)
# Summary of the method: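 TC32 Ewing sarcoma cells carrying NR0B1-promoter or CMV-promoter luciferase reporters were reverse-transfected with single siRNAs at 20 nM, three per gene genome-wide. Luminescence was read after 48 h and normalized to non-targeting controls.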
row,Sequence,seed-corrected z-score
1,UGAGUUUCGAGAGCACAGU against MID1IP1,-3.02
2,UUCCAGUUGAGUGGUGUCC against SLA2,-2.67
3,UCUGGUUCUUGUUGGGUAG against ECEL1,-2.81
4,UUUGCUAUCUUGCUGAUGC against LINC00615,0.184
5,UCCAUAACCUGUUCUACGC against NFU1,0.244
6,UUAGCUGCUAGAAACAAGG against CCNT1,-2.99
7,UACUCUCACAGCUUGCACC against KCTD18,-0.258
8,UAAGUUGACAGGCUGUCCA against NXPH3,-2.06
9,AUAUAGGAUCUUAUUGUGC against B4GAT1,-0.205
10,UAGUUAAUGGAGUAACUCC against KDM5C,-0.0641
11,AUAGGGAGCACUUGGGAGC against C20orf24,-1.49
12,UUUCAUAGAUUAGCACUCC against PRKACB,-0.257
13,UAGCUGUCCGUGAAGAUCC against ADCYAP1,0.344
14,UCACGUUUAUUCUGAAUCC against NDC1,-1.1
15,UAGCAGAUAGGUCUCAAUG against MYH11,-0.244
16,UAGUAAGAAGAGUCAAUGC against PGA5,-0.472
17,UUCCUUCUUAGGUUUCUUC against LRRC59,0.83
18,AUAGGUCUGACUCAGCUGC against CCDC155,-2.23
19,UUAACUGCAGGCUUAUACU against AKR1B1,-1.42
20,GACAUGGCAGUGAGCUUCC against CBX2,-0.4
21,UCAUGGGACGGCAUAACUG against SPDYE3,-0.601
22,UCUUGUCGUAGUUCGUGGG against DUS3L,-2.02
23,UGAAUAAUGAAGUAUCCUG against AMPH,-0.174

row,Sequence,seed-corrected z-score
1,UGUCUUCGAUGUUUCAUCG against DOK6,-2.6
2,AGUUUAGCUAUGACAAUGG against C2orf66,0.917
3,AACAGCUCUCUGGUAAGCG against RPS23P8,-0.758
4,UUCUGGAUUCUGGGCAUCG against IFI6,-0.197
5,UUAUUGCAGAUCUGGAUCC against CYP2C9,-2.3
6,AAUCUGUCUGUAGGUAUCC against TBC1D22B,-0.38
7,UUUGUCCUUAGUAAUGAAU against HOXA13,-0.568
8,AAGGUGAUAAGUACAGUCA against LINC00977,0.26
9,UCUGGUACUGUGAAGGGUC against TSPYL5,0.606
10,UCACUGUUUACUUAGCGCU against HIST1H2BJ,1.62
11,UCAGGUAGAGCAUAGCUUG against SPX,-1.13
12,UUCCAUGUAACCGUCGUUC against SHE,-0.285
13,UUUGGGUCAACGGUGAGGU against KIAA2012,0.316
14,UUUGUUGGGAUGUUGGGUG against SPATA12,-2.1
15,UCUAGUAUUACUGCUACUG against DDHD2,0.72
16,UCCGUUUCCACAUAUCUAC against SUPT20H,-0.175
17,UUCGUGAACAGACAGAACU against OAS2,-0.385
18,UAUUUCCAUCGGAUGAUGC against GJD3,-0.0376
19,UGCAUUUCUAUAUUCAACC against TLE4,-0.442
20,AAAUCGUUAGUUGAGGAGC against USP53,0.292
21,AUCUGGUUGCUUUUUAUCC against FAM60A,-3.49
22,UCGGUUUUCCUCAAAAUGG against SESN1,0.94
23,UUUUCUGCCUGAUCUAACU against MAP3K7CL,0.11

row,Sequence,seed-corrected z-score
1,UUUGUAAUCAUACGGACAG against ZFAND5,0.868
2,UAACGAGAAAGACGGAUGC against CEP104,-0.248
3,UAUUGUGAUAUAGGCACCG against WDR26,-1.57
4,UCUCAUCCAGGUACCAGCC against FTCD,-0.292
5,UUCCGGUAGAAGAUGAGCC against SHMT2,0.314
6,UUAGUUCCAUGCCUUGCUC against ATP6V0A4,-0.497
7,AAUAAAAAUGACAGUUUCC against BTN2A2,0.474
8,AUAAGUUGCAGCAAAAUCC against MAB21L1,-0.725
9,AUUAACAUAAUCUUGAUCC against CCNL2,-4.87
10,AUAGGAGUAAGAAUUUUUG against NUDT10,-0.635
11,UACUAGGUACGAACCGUCC against PPTC7,-0.527
12,AUUCUGAUCUAGGCGAUGG against C5orf15,-2.22
13,UACUGAAGUAGUUAGGAUC against INO80C,1.43
14,AAAUGUUCACCUGUCUUCU against RPS4Y1,-0.188
15,UUGGAAAGCAGUGUCUCUG against KRTAP8-1,-0.147
16,AUUGUAACCAGUCACGUAC against FLRT3,0.235
17,AAAUCAUAAACCAUCUUUG against OR2L2,1.05
18,AAAGAGGUACUCACAGGGC against LGR6,-0.878
19,UCUGUUUUCAGGUCUUCCA against PMM1,0.485
20,UAAGAUUGGAGAGAUUGCC against SLC10A4,0.287
21,UCAGUGGAAGGAAUCCUCA against OR13C8,1.06
22,AAUGAGAAUAAAGUCUACC against OR51A4,-2.31
23,UUCUAAUCUAGUGAUUAGC against LDB2,0.172

row,Sequence,seed-corrected z-score
1,UUCUCAUCGAGCCUGAAGU against FAM187B,1.36
2,UUUGUUGUCUGGUUGGAGC against ZDHHC14,-0.328
3,AAAUAAUCCUGUCUACUCC against BOD1,0.629
4,UAAUCCGUAAAUUCGAUAC against RNF139,0.709
5,UGGAGUUCUUAUAAAAUGC against C15orf43,-0.277
6,UCCCUGAAUAGUGUGACAG against CCDC103,0.246
7,UAUCUUGCAUAAGUCUUGU against XRCC6BP1,1.28
8,UUGACUAUAAGUAAGUCUC against STXBP5,-2.91
9,UCCAUGAGCGCAAUCAUGC against CAPN3,0.116
10,UAACGUAUAGCUACAACUC against MED23,0.49
11,AGUAUUAUCACGUUAGUGG against NUP88,-0.85
12,AUUGUUAUAGAAGCGGUCU against SPA17,-0.602
13,AAGUUGAAGAUAAGAGUCC against C11orf63,-0.178
14,UUAGAAUCGACCGGCAUUC against KIT,0.106
15,UUCCUAAUACCACAAUUGC against NKIRAS1,-0.00171
16,UCGUGGUUCUCAAUUUUGC against PKLR,-0.494
17,UGCUUGUCUCGGUUAAUGC against NCF2,-0.104
18,UAACUCAUCAACUUUAUCG against CHMP4B,-0.576
19,UCUCAUACUUCCCAUGCCC against LSP1,-0.209
20,UUGCUUUCCACAACGAGAU against CHL1-AS2,-0.29
21,UCAAGAGAAUUCUGUAAUC against C5orf60,-0.0754
22,UCAAUGAGAGUGCACAUCC against COPA,-3.73
23,UUCAGGACAAUCUUGUUCC against UBL5,-0.0381

row,Sequence,seed-corrected z-score
1,UCUCUUUAAAGACUCCUCC against LPO,0.133
2,UUUCGGUUCCUUGAAACCA against DBNL,-0.0899
3,AAGUUUUCCAACGUACUCU against IL4,0.239
4,UGUACAUAGACGGUGAGGC against CD200,0.299
5,UUGGGUCAAUCCAUUUCUC against C10orf55,0.749
6,UAUGUUGUCACGCAGCACU against HIST1H4F,1.31
7,UCCAAGGUCAGUGUGAUCC against ZDHHC23,0.574
8,UAAAUCUGCUUAUCUCUUC against TFAM,-0.445
9,AUUGAUGUAAUCUCCGUCC against PTPN7,-1.34
10,UCGGAUACGGGUGUGAUAC against SNX32,0.403
11,UCUUCGUUGACCACACCAC against KCNIP1,0.284
12,UUUCUUCCUGUGCACGUCA against OXCT2,-0.277
13,UUCGGUCUGCUAAUGCUGG against CNOT2,1.7
14,ACAAUAAUUAAGACAUUGC against OR4K1,0.433
15,AUAGCAGUCAACAUCGUAG against TMED3,-2.8
16,AAAGGAAAGAUGACAGUAU against OR4N5,0.213
17,UUUUCUAAUAUGCUAACUG against BMP8A,-0.422
18,UUCCUGACGAGGUACACUG against GAS2L2,0.821
19,AAACGUACCUUGUCAUUCC against TXK,-0.645
20,AACCGUUCCAUAUCAUCUC against BEX5,0.658
21,AAUUAUUCGACUGACAUAG against RFC4,-2.19
22,AACUAGAAUAAAGAAGAUG against SLC6A9,0.0838
23,UUUGUUUGCACCAGUUGUC against OTUD1,0.434

row,Sequence,seed-corrected z-score
1,UGGAAUAUAAAACCCGUGC against FUNDC2P2,-0.0349
2,UUUCUGAGGAGACAACUCU against ANKRD36B,0.345
3,UUUUGAUGCUGUCUACAGG against METTL2B,-1.55
4,UUAAGACAUAUCCUGGUGC against YY1AP1,-2.26
5,UGAUCUGCUAGGCAAGAGG against FASTKD1,-0.665
6,AUGUGGACAGCGUAGCUCC against FUT4,-0.421
7,AUACUGUUCACCGAGAAGG against TSPEAR,-3.82
8,AGGUCUUCAAAUACCGUUG against LACTB2,-2.32
9,UCCGUUCAUAGUCUUCUCC against CSPP1,-2.12
10,AUAGGUGUCCUUCAGGUCC against MYL5,-0.00285
11,UGUAGUAUCUGAGUCAACC against CENPE,-2.96
12,AGUAGAUACAGCUUCUUUC against CCDC50,-0.915
13,UCUACUUCUGUGGAUACUC against TALDO1,0.332
14,UGGGUUGUAGAGAUCUACC against AKAP4,0.156
15,UCCAGUUCCAGAACUAUCU against HES2,0.537
16,AUCCAGUUAAUUCCAGAUG against NUDT1,-3.9
17,AAGGCUCUGACAACGAUUC against LMNB1,-1.07
18,UAUCUGAAGAUCUAGACUC against ZNF280D,-0.0696
